A number with no mark means an inactive call. Results filed as inconclusive are left out. Entries that show only a call come without a potency. The source made the active and inactive calls. Unless noted, calls come from the whole dose curve.
Assays:
[1] = Nuclear factor erythroid 2-related factor 2/antioxidant responsive element (Nrf2/ARE) small molecule agonists: qHTS cell viability counter screen in human keratinocytes (AID 1919968; active = well fitted curve in the direction sought with a large enough effect in the repeat runs; an effect the other way counts as inactive or inconclusive; note: nearly all actives have a fitted effect of over 55% in size; note: potency is the fitted concentration of half-maximal effect)
How it was run: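 KeratinoSens HaCaT cells, 1,500/well, preincubated 5 h, then exposed to compounds in DMSO for 23 h at 37 C/5% CO2. Viability read as CellTiter-Fluor fluorescence after 1 h, in the same wells as the ARE-luciferase read.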

[2] = molecular target: KiSS-1 receptor (Homo sapiens) (UniProt Q969F8); assay: Human kisspeptin (KISS1R) small molecule agonists, calcium flux assay in KISS1R-HEK293 cells (AID 1920064; active = well fitted curve in the direction sought with a large enough effect in the repeat runs; an effect the other way counts as inactive or inconclusive)
KiSS-1 receptor (Homo sapiens), sequence (Q969F8 whole entry, looked up): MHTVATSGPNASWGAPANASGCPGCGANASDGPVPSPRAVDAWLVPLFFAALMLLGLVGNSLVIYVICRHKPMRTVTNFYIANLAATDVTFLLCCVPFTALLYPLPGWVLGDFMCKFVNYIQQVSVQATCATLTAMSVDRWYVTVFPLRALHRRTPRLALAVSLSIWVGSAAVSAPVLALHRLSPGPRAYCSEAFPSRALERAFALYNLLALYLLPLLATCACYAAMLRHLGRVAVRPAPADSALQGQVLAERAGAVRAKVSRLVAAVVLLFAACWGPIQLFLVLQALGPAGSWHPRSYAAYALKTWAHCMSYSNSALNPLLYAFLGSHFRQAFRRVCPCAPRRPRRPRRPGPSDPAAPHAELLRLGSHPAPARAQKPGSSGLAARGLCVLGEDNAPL
How it was run: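 HEK293 cells stably expressing human KISS1R were loaded with calcium dye for 1 h at 37 C, then given compound; fluorescence (Ex/Em 480/540) was read kinetically for 3 min. Fifteen concentrations, triplicate.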

[3] = G protein-coupled receptor (GPCR) small molecule agonists, calcium flux assay: HEK293 wild type cell line counter screen (AID 1920065)
How it was run: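 Wild-type HEK293 cells plated 18 h, loaded with calcium dye 1 h at 37 C, then compounds added in agonist mode (ATP as positive control). Kinetic fluorescence Ex/Em 480/540 recorded 3 min at 1 sec intervals; 15 concentrations, triplicate.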

[4] = p53 small molecule agonists, cell-based qHTS assay with human liver microsomes (AID 1963577);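 note: p53 response element beta-lactamase reporter cells with liver microsomes plus NADPH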
How it was run: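 16 h, 37 C exposure of p53RE-bla cells to compounds with human liver microsomes and NADPH (0.5 mg/mL final each); detection via LiveBLAzer mixture, 2 h dark at room temperature.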

[5] = p53 small molecule agonists, cell-based qHTS assay with rat liver microsomes (AID 1963578)
How it was run: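 With rat liver microsomes and NADPH present (0.5 mg/mL final each), p53RE-bla cells are treated with compound for 16 h at 37 C. LiveBLAzer detection mixture is then applied for 2 h at room temperature in the dark.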

[6] = p53 small molecule agonists, cell-based qHTS assay with human liver microsomes: qHTS cell viability counter screen (AID 1963579); note: nearly all actives have a fitted effect of over 45% in size; note: potency is the fitted concentration of half-maximal effect
How it was run: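 In this multiplexed counter screen, the reporter plates were subsequently treated with CellTiter-Glo so that cell viability, reflected by luminescence, could be recorded for p53RE-bla cells dosed 16 h with compounds under microsomal activation (HLM and NADPH).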

[7] = p53 small molecule agonists, cell-based qHTS assay with rat liver microsomes: qHTS cell viability counter screen (AID 1963580); note: nearly all actives have a fitted effect of over 45% in size
How it was run: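 Intracellular ATP, by CellTiter-Glo luminescence, defines viability. HCT-116 p53RE-bla cells, 4,000 per well, were compound-treated in the presence of rat liver microsomes and NADPH for 16 h at 37 C.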

[8] = molecular target: 5-hydroxytryptamine receptor 2A (Homo sapiens) (UniProt P28223); assay: 5-hydroxytryptamine receptor 2A (HTR2A) small molecule agonists, cell-based qHTS assay (AID 1963587); note: nearly all actives have a fitted effect of over 30% in size; note: potency is the fitted concentration of half-maximal effect
5-hydroxytryptamine receptor 2A (Homo sapiens), sequence (P28223 whole entry, looked up): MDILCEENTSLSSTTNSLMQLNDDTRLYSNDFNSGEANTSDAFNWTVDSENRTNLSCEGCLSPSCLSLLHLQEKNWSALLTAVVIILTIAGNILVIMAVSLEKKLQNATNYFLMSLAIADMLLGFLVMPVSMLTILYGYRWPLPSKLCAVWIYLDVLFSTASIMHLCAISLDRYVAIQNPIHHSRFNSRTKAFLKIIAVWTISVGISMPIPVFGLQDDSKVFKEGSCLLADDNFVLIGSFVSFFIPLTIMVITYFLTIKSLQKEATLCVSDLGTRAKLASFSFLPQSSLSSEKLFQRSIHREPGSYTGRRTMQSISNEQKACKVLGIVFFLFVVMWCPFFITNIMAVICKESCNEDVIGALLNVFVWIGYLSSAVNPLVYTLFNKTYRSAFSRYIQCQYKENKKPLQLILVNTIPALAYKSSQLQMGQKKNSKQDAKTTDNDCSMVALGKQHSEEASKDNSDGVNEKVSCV
How it was run: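 Kinetic calcium-flux fluorescence (2 min, 1 sec intervals) after compound addition in agonist mode. HTR2A-CHO cells were cultured 18 h, then dye-loaded 1 h at 37 C.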

[9] = molecular target: Muscarinic acetylcholine receptor M1 (Homo sapiens) (UniProt P11229); assay: Cholinergic receptor muscarinic 1 (CHRM1) small molecule agonists, cell-based qHTS assay (AID 1963589); note: nearly all actives have a fitted effect of over 35% in size
Muscarinic acetylcholine receptor M1 (Homo sapiens), sequence (P11229 whole entry, looked up): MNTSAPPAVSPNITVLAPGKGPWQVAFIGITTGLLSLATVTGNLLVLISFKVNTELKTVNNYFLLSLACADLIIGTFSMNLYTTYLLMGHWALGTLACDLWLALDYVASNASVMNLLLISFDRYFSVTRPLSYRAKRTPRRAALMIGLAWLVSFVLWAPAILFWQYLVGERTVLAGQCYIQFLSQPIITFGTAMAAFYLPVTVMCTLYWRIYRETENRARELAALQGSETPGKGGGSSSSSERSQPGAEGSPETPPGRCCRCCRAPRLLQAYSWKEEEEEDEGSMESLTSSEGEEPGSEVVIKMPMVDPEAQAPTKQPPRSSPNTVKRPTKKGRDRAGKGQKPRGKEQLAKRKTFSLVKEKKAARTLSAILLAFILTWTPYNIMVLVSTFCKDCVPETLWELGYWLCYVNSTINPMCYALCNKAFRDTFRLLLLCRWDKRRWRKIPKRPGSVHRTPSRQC
How it was run: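 CHO cells stably expressing human CHRM1 were loaded with calcium dye for 1 h at 37 C, then compound was added in agonist mode. Intracellular calcium fluorescence was followed kinetically at 1 s intervals. Fifteen concentrations were tested in three independent runs.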

[10] = cAMP Responsive Elements (CRE) small molecule agonists, cell-based qHTS assay (AID 1963590)
How it was run: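 CRE-bla HEK 293T cells, 2,000/well in DMEM with 10% dialyzed FBS and 25 mM HEPES, pre-incubated 18 h at 37 C, then exposed to compound 3 h at 37 C. Beta-lactamase reporter read with LiveBLAzer B/G FRET substrate after 2 h at room temperature.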

[11] = cAMP Responsive Elements (CRE) small molecule antagonists, cell-based qHTS assay (AID 1963591; active = well fitted inhibition curve with a large enough effect in the signal ratio in the repeat runs, not every such curve was filed as active; the % refers to the signal ratio)
How it was run: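 CRE-bla HEK293T cells plated 18 h, then given compound plus NKH477 at 0.25 uM final for 3 h at 37C. Beta-lactamase reporter read with LiveBLAzer B/G FRET substrate after 2 h at room temperature.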

[12] = molecular target: Beta-2 adrenergic receptor (Homo sapiens) (UniProt P07550); assay: Adrenergic beta2 receptor (ADRB2) small molecule antagonists, cell-based qHTS assay (AID 1963592); note: series mostly up to about 92 µM; nearly all actives have a fitted effect of over 50% in size
Beta-2 adrenergic receptor (Homo sapiens), sequence (P07550 whole entry, looked up): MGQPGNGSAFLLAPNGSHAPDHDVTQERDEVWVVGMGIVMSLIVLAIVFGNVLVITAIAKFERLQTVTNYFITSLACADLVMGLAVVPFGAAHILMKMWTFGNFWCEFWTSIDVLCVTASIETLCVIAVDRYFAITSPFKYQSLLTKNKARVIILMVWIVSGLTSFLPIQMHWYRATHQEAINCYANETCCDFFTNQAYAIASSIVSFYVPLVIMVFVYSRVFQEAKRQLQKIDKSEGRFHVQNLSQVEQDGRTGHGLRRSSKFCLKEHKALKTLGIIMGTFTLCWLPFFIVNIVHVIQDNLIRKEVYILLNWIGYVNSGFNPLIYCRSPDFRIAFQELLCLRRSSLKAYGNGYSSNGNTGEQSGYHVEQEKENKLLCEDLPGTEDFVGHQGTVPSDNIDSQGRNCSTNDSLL
How it was run: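 Cells (CHO, stable ADRB2 overexpression) incubated 18-20hr at 37C; compounds added from DMSO; agonist mix (1nM isoproterenol, 100uM IBMX, 25uM Ro-20-1724) added; 0.5hr RT; d2-cAMP and anti-cAMP-cryptate added; 1hr RT; 665/615 nm read.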

[13] = molecular target: D(2) dopamine receptor (Homo sapiens) (UniProt P14416); assay: Dopamine D2 receptor (DRD2) small molecule agonists, cell-based qHTS assay (AID 1963594); note: nearly all actives have a fitted effect of over 35% in size
D(2) dopamine receptor (Homo sapiens), sequence (P14416 whole entry, looked up): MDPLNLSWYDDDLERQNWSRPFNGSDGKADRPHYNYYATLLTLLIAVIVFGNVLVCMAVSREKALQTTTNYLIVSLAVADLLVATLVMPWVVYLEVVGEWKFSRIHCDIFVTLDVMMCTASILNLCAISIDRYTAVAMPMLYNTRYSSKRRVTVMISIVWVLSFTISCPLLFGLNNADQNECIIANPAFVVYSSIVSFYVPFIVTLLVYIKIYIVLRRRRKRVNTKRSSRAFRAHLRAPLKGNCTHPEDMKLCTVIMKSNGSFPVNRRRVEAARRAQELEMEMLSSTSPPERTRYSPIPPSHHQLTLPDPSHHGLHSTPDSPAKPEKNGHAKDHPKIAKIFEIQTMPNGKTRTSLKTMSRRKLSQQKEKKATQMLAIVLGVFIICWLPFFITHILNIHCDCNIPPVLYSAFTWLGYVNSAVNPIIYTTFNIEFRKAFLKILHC
How it was run: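 cAMP accumulation in DRD2-HEK293 cells measured by HTRF after 1 h detection; compounds added 10 min before NKH477 (200nM […]) forskolin-analogue stimulation, 30 min at room temperature, with Ro20-1724 present at 0.1 mM final.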

[14] = molecular target: D(2) dopamine receptor (Homo sapiens) (UniProt P14416); assay: Dopamine D2 receptor (DRD2) small molecule antagonists, cell-based qHTS assay (AID 1963595; active = well fitted inhibition curve with a large enough effect in the signal ratio in the repeat runs, with a control signal flat; the % refers to the signal ratio; note: potency is the fitted concentration of half-maximal effect)
How it was run: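 Stable D2 receptor HEK293 line, 24 h after seeding. Compound preincubated 10 min, then quinpirole (12 nM) with forskolin analogue NKH477 (200 nM), 30 min, room temperature. Detection by time-resolved FRET of cAMP.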

[15] = molecular target: Muscarinic acetylcholine receptor M1 (Homo sapiens) (UniProt P11229); assay: Cholinergic receptor muscarinic 1 (CHRM1) small molecule antagonists, cell-based qHTS assay (AID 1963588); note: nearly all actives have a fitted effect of over 40% in size; note: potency is the fitted concentration of half-maximal effect
How it was run: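 CHRM1-CHO calcium-flux assay, antagonist mode. Cells were seeded 18 h, dye-loaded 1 h at 37 C and given compound for 5 min at RT, then acetylcholine was added at 50nM. FDSS fluorescence was read 3 min; 15 concentrations, three runs.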

[16] = p53 small molecule agonists, cell-based qHTS assay: qHTS cell viability counter screen (AID 1963581); note: nearly all actives have a fitted effect of over 45% in size
How it was run: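 p53RE-bla HCT-116 cells, compounds added 5 h after plating and incubated 16 h at 37 C. Cytotoxicity measured in the same wells as intracellular ATP by CellTiter-Glo luminescence after 30 min at room temperature.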

[17] = p53 small molecule agonists, cell-based qHTS assay (AID 1963582; active = well fitted activation curve with a large enough effect in the signal ratio in the repeat runs, not every such curve was filed as active; the % refers to the signal ratio)
How it was run: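 p53RE-bla reporter cells, compounds added in DMSO after 5 h plating, incubated 16 h at 37 C. Beta-lactamase read via 2 h room-temperature LiveBLAzer B/G FRET substrate, fluorescence intensity.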

[18] = molecular target: 5-hydroxytryptamine receptor 2A (Homo sapiens) (UniProt P28223); assay: 5-hydroxytryptamine receptor 2A (HTR2A) small molecule antagonists, cell-based qHTS assay (AID 1963586); note: nearly all actives have a fitted effect of over 45% in size
How it was run: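 Antagonist-mode intracellular calcium assay: DOI (4 nM) added after 5 min compound pre-incubation at room temperature to dye-loaded HTR2A-CHO cells. Fluorescence followed for 3 min, sampled every second.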

[19] = molecular target: Beta-2 adrenergic receptor (Homo sapiens) (UniProt P07550); assay: Adrenergic beta2 receptor (ADRB2) small molecule agonists, cell-based qHTS assay (AID 1963593);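 note: CHO cells stably overexpressing human ADRB2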
How it was run: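 CHO cells stably over-expressing ADRB2 were plated overnight at 37C, then dosed with compounds plus a stimulation mix containing 100uM IBMX and 25uM Ro-20-1724 for 0.5hr at room temperature. cAMP was measured by HTRF competition, 1hr.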

[20] = molecular target: Gonadotropin-releasing hormone receptor (Homo sapiens) (UniProt P30968); assay: Human gonadotropin-releasing hormone receptor (GnRHR) small molecule agonists, calcium flux assay in GnRHR-HEK293 cells (AID 1920063); note: nearly all actives have a fitted effect of over 35% in size
Gonadotropin-releasing hormone receptor (Homo sapiens), sequence (P30968 whole entry, looked up): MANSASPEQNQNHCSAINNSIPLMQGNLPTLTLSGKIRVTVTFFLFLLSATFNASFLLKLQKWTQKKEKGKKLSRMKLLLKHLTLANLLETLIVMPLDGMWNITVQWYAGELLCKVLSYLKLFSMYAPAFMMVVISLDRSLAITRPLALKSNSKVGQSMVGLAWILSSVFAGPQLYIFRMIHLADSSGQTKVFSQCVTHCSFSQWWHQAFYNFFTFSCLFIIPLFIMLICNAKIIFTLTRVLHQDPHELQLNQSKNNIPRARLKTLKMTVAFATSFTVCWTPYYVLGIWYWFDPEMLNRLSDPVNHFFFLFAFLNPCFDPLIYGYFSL
How it was run: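 HEK293 cells stably expressing human GnRHR were dye-loaded for 1 h at 37 C. Compound was added in agonist mode and fluorescence (Ex/Em 480/540) recorded kinetically for 3 min. Fifteen concentrations, triplicates.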

Structure (SMILES)	Potency [1]	Potency [2]	Potency [3]	Potency [4]	Potency [5]	Potency [6]	Potency [7]	Potency [8]	Potency [9]	Potency [10]	Potency [11]	Potency [12]	Potency [13]	Potency [14]	Potency [15]	Potency [16]	Potency [17]	Potency [18]	Potency [19]	Potency [20]
CN(CCCN1c2ccccc2CCc2ccccc21)CC(=O)c1ccc(Cl)cc1	inactive	inactive	inactive	inactive	inactive	inactive	inactive	inactive	inactive	inactive	inactive	inactive	inactive	inactive						
OCCN1CCN(CCO)CC1	inactive	inactive	inactive	inactive	inactive	inactive	inactive	inactive	inactive	inactive		inactive	inactive	inactive	inactive					
NCc1cccc(C2CCN(C(=O)c3ccc(C#Cc4ccccc4F)o3)CC2)c1	54.5 µM (active)	inactive	inactive		inactive	inactive		21.9 µM (active)	inactive					54.5 µM (active)						
C[C@]12CCC(=O)C=C1[C@@H]1C[C@@H]1[C@H]1[C@@H]3[C@@H]4C[C@@H]4[C@@]4(CCC(=O)O4)[C@@]3(C)CC[C@@H]12	inactive	inactive	inactive	inactive	inactive	inactive	inactive	inactive	inactive			inactive	inactive	inactive	18.3 µM (active)	inactive	inactive	inactive	inactive	
C=C[Si]1(C)O[Si](C)(C=C)O[Si](C)(C=C)O[Si](C)(C=C)O1 (configuration not stated)	inactive	inactive		inactive	inactive		inactive	inactive	inactive	inactive		inactive	inactive	inactive	inactive	inactive	inactive	inactive		
CCCCCOC(=O)CCCCC	inactive	inactive	inactive	inactive	inactive	inactive	inactive	inactive	inactive	inactive	inactive	inactive	inactive	inactive	inactive	inactive	inactive		inactive	
CCCCOC(=O)CC#N	inactive	inactive	inactive	inactive	inactive		inactive	inactive	inactive	inactive		inactive	inactive	inactive	inactive	inactive	inactive	inactive	inactive	
C=CCCCCCC	inactive	inactive	inactive	inactive	inactive		inactive	inactive	inactive	inactive	inactive	inactive	inactive	inactive	inactive	inactive	inactive	inactive	inactive	
CC(=O)CCc1ccc(OC(C)=O)cc1	inactive	inactive	inactive	inactive	inactive	inactive		inactive	inactive	inactive	inactive	inactive		inactive	inactive	inactive	inactive	inactive		
O=C1C=CC(=O)N1c1ccccc1	27.3 µM (active)	inactive	inactive		inactive	20.4 µM (active)		24.5 µM (active)						13.7 µM (active)	inactive			inactive		
CC/C=C1/OC(=O)c2ccccc21	inactive	inactive	inactive	inactive	inactive		inactive	inactive	inactive	inactive	inactive	inactive	inactive	inactive	inactive		inactive	inactive		
Cc1cc(O)c2ccccc2c1O	13.3 µM (active)	inactive	inactive	inactive	inactive	inactive		inactive	inactive				inactive	inactive	inactive		inactive	inactive		
CCCCCCCCCCCCN1CCCC1=O		inactive	inactive	inactive	inactive	inactive	inactive	inactive	inactive	inactive		inactive	inactive	inactive	inactive	inactive	inactive	inactive	inactive	inactive
COc1ccc(OC(F)(F)F)cc1CN[C@H]1CCCN[C@H]1c1ccccc1		inactive	inactive	inactive	inactive	inactive	inactive		inactive			inactive			inactive	inactive	inactive	inactive	inactive	inactive
